The record followed here is PubChem BioAssay (NCI).

Each structure is given as a SMILES string. About 79,000 compounds went through this panel and 15% of them were active in at least one assay; those are over-represented in the sample as a whole. Values without a mark were called inactive. Active and inactive are the calls of the source. Cut-off read from the data, not from the text of the source: active = growth inhibition above about 70%; inactive = the rest.

One test can be described thus: NCI Yeast Anticancer Drug Screen. Data for the rad50 strain (AID 155).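 Note: 0% = growth of vehicle-only cultures of the same strain.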 The following applies: S. cerevisiae rad50 strain growth inhibition; at 50.0 µM; hits give high values. The method in brief: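 DNA repair mutant yeast, compound exposure, growth read-out; inhibition is taken relative to vehicle.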
As to `CC(C)CCOC(=S)S`, the growth inhibition is 35.2%.

On to `CCCCCCNC(=O)CCC(NC(=O)c1ccc(N(C)Cc2cnc3nc(N)nc(N)c3n2)cc1)C(=O)NCCCCCC` (stereo not given), for which the growth inhibition was 18.2%.

As to `N#C/C(N)=C(\C#N)N=CNc1ccc(N)cc1`, the growth inhibition was -32.8%.

On to `ClC1CC2CCC1C2Br` (stereo not given) (tested in a mixture with another compound), for which the growth inhibition was -19.6%.

With `NC(CS)C(=O)NCCNCCNc1ccc(NCCNCCNC(=O)C(N)CS)c2c1C(=O)c1c(O)ccc(O)c1C2=O` (stereo not given), the growth inhibition was -30.4%.

In the case of `Nc1c(I)cc(C(=O)O)c(O)c1I`, the growth inhibition was 2.45%.

As to `O=c1[nH]cnc2c1ncn2CCCc1ccccc1`, the growth inhibition was -1%.

For `CC(=O)NNC(=S)/N=C/c1c(C)[nH]n(-c2ccccc2)c1=O`, the growth inhibition is 4.6%.

Consider `CCC(CO)c1ccccc1` (stereo not given), for which the growth inhibition was -3.6%.

On to `CN=NNc1ccccc1`, for which the growth inhibition was -1.4%.

In the case of `CC(C)(CCCOc1ccccc1)/C(=N/O)c1ccccc1`, the growth inhibition is 14.1%.

Regarding `COC(=O)/C(C#N)=C/c1cccnc1`, the growth inhibition was -10.1%.

Consider `CN(Cc1nc2c(N)nc(N)nc2nc1N)c1ccc(C(=O)NC(CCC(=O)O)C(=O)O)cc1` (stereo not given), for which the growth inhibition was 7.65%.

In the case of `CCN(CC)C(=O)Nc1cccc(O)c1`, the growth inhibition was -6.55%.

`O=C(NCCN1CCCC1)Nc1ccccc1`: the growth inhibition is -3.2%.

For `CC(O)CN1CCOCC1` (stereo not given), the growth inhibition is 9.55%.

As to `COc1ccc(NC(=O)CC(=O)N2N=C(N(c3ccccc3)c3ccccc3)CC2c2ccccc2)cc1` (stereo not given), the growth inhibition was 4.75%.

For the molecule `CSc1cc(/C=C/c2ccccc2)ccc1[N+](=O)[O-]`, the growth inhibition is 1.65%.

As to `NCc1ccc(C(=O)O)cc1`, the growth inhibition is -30.2%.

Regarding `O=C1NC(c2ccccc2Cl)Nc2ccccc21` (stereo not given), the growth inhibition was -1.1%.

As for `O=C1c2ccccc2Cc2ccccc21`, the growth inhibition was 3.5%.

With `CN1CCC(c2ccccc2)(c2ccccc2)OC1`, the growth inhibition is 3.7%.

`O=[N+]([O-])c1cccc(C2=NOC3CCCC23)c1` (stereo not given): the growth inhibition was 17.6%.

For `C[Si](C)(C)C#CCOC=C1CC1`, the growth inhibition was 26%.

Take `N/C=N/O`: the growth inhibition was 19.9%.

On to `O=[N+]([O-])c1ccc(OCCO)c([N+](=O)[O-])c1`, for which the growth inhibition is 6.75%.

Consider `CC(C)(C)C1CCC2c3c([nH]c4ccccc34)C3C(=O)N(c4ccc(Br)cc4)C(=O)C3C2C1` (stereo not given), for which the growth inhibition was 12.8%.

Regarding `CCOC(=O)C(CCC(C)(C)SCc1ccccc1)(NC(C)=O)C(=O)OCC`, the growth inhibition was 25.8%.

As to `CCC1CCN(CC)CC1`, the growth inhibition was 3.1%.

With `Cc1cc(C(=O)O)c(C(=O)O)c(=O)[nH]1`, the growth inhibition was 0.6%.

Regarding `CC(=O)/C(=C\c1ccc([N+](=O)[O-])o1)C(=O)CCN(C)C`, the growth inhibition is 25.1%.

`C(=C1/NC(c2ccccc2)=Nc2ccccc21)/c1ccccc1`: the growth inhibition is 24.3%.

As for `COc1ccc2ccccc2c1C1NC(=O)c2ccccc2N1` (stereo not given), the growth inhibition is 13.1%.

In the case of `NCCNCCCCCCNC(=O)c1cccc2cc3ccccc3nc12`, the growth inhibition was -6.7%.

`c1ccc(-c2ccc3ncccc3c2)cc1`: the growth inhibition is -17.9%.

For `CCOC(=O)Oc1ccc(C(CNC(C)C)OC(=O)OCC)cc1OC(=O)OCC` (stereo not given), the growth inhibition is 38.5%.

Take `S=C1Cc2c([nH]c3ccccc23)-c2ccccc2N1`: the growth inhibition is -11.1%.

Take `Cc1nc(N)c(N2CCN(S(=O)(=O)N(Cc3ccccc3)Cc3ccccc3)CC2)c(=O)[nH]1`: the growth inhibition is -10.9%.

Turning to `CC(Br)C1=CC(c2ccccc2)(c2ccccc2)c2ccccc21` (stereo not given), the growth inhibition is 97% (active).

As for `COC(=O)c1ccc(N(C)CCC(=O)COC(C)=O)cc1`, the growth inhibition was 17.9%.

A further test can be described thus: NCI Yeast Anticancer Drug Screen. Data for the mec2-1 strain (AID 157). The following applies: S. cerevisiae mec2-1 strain, at 50.0 µM, hits give high values. The method in brief:
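mec2-1 yeast strain, carrying an alteration in DNA damage repair or cell cycle control, was exposed to compounds; growth inhibition was measured relative to vehicle-treated controls.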
For `CC(C)CCOC(=S)S`, the growth inhibition was 17.9%.

As for `CCCCCCNC(=O)CCC(NC(=O)c1ccc(N(C)Cc2cnc3nc(N)nc(N)c3n2)cc1)C(=O)NCCCCCC` (stereo not given), the growth inhibition was 17.1%.

Turning to `N#C/C(N)=C(\C#N)N=CNc1ccc(N)cc1`, the growth inhibition is -31.1%.

Consider `ClC1CC2CCC1C2Br` (stereo not given) (tested in a mixture with another compound), for which the growth inhibition is -14.2%.

As for `NC(CS)C(=O)NCCNCCNc1ccc(NCCNCCNC(=O)C(N)CS)c2c1C(=O)c1c(O)ccc(O)c1C2=O` (stereo not given), the growth inhibition is -12.4%.

Regarding `Nc1c(I)cc(C(=O)O)c(O)c1I`, the growth inhibition is -26.6%.

Regarding `O=c1[nH]cnc2c1ncn2CCCc1ccccc1`, the growth inhibition was 7.5%.

With `CC(=O)NNC(=S)/N=C/c1c(C)[nH]n(-c2ccccc2)c1=O`, the growth inhibition is -7.95%.

As to `CCC(CO)c1ccccc1` (stereo not given), the growth inhibition was -17.7%.

Turning to `CN=NNc1ccccc1`, the growth inhibition was 6.75%.

As to `CC(C)(CCCOc1ccccc1)/C(=N/O)c1ccccc1`, the growth inhibition was 5.6%.

Turning to `COC(=O)/C(C#N)=C/c1cccnc1`, the growth inhibition is -7.65%.

As to `CN(Cc1nc2c(N)nc(N)nc2nc1N)c1ccc(C(=O)NC(CCC(=O)O)C(=O)O)cc1` (stereo not given), the growth inhibition was 42.2%.

In the case of `CCN(CC)C(=O)Nc1cccc(O)c1`, the growth inhibition is 6.65%.

Take `O=C(NCCN1CCCC1)Nc1ccccc1`: the growth inhibition was -20.2%.

For `CC(O)CN1CCOCC1` (stereo not given), the growth inhibition was 2.2%.

For `COc1ccc(NC(=O)CC(=O)N2N=C(N(c3ccccc3)c3ccccc3)CC2c2ccccc2)cc1` (stereo not given), the growth inhibition was 2.05%.

As to `CSc1cc(/C=C/c2ccccc2)ccc1[N+](=O)[O-]`, the growth inhibition was 0.95%.

Regarding `NCc1ccc(C(=O)O)cc1`, the growth inhibition was -8.9%.

With `O=C1NC(c2ccccc2Cl)Nc2ccccc21` (stereo not given), the growth inhibition was 4.1%.

As to `O=C1c2ccccc2Cc2ccccc21`, the growth inhibition was 7.75%.

For the molecule `CN1CCC(c2ccccc2)(c2ccccc2)OC1`, the growth inhibition was 6.85%.

In the case of `O=[N+]([O-])c1cccc(C2=NOC3CCCC23)c1` (stereo not given), the growth inhibition was -7.6%.

Take `C[Si](C)(C)C#CCOC=C1CC1`: the growth inhibition was -39.5%.

For the molecule `N/C=N/O`, the growth inhibition was 4.35%.

As to `O=[N+]([O-])c1ccc(OCCO)c([N+](=O)[O-])c1`, the growth inhibition is -5.85%.

`CC(C)(C)C1CCC2c3c([nH]c4ccccc34)C3C(=O)N(c4ccc(Br)cc4)C(=O)C3C2C1` (stereo not given): the growth inhibition is 11.8%.

`CCOC(=O)C(CCC(C)(C)SCc1ccccc1)(NC(C)=O)C(=O)OCC`: the growth inhibition is -1.15%.

On to `CCC1CCN(CC)CC1`, for which the growth inhibition was -37.4%.

In the case of `Cc1cc(C(=O)O)c(C(=O)O)c(=O)[nH]1`, the growth inhibition was 5.8%.

Take `CC(=O)/C(=C\c1ccc([N+](=O)[O-])o1)C(=O)CCN(C)C`: the growth inhibition was 38.4%.

For the molecule `C(=C1/NC(c2ccccc2)=Nc2ccccc21)/c1ccccc1`, the growth inhibition was -0.5%.

`COc1ccc2ccccc2c1C1NC(=O)c2ccccc2N1` (stereo not given): the growth inhibition was -17.8%.

As for `NCCNCCCCCCNC(=O)c1cccc2cc3ccccc3nc12`, the growth inhibition is -25.4%.

As to `c1ccc(-c2ccc3ncccc3c2)cc1`, the growth inhibition was 3.5%.

Consider `CCOC(=O)Oc1ccc(C(CNC(C)C)OC(=O)OCC)cc1OC(=O)OCC` (stereo not given), for which the growth inhibition is 2.8%.

Consider `S=C1Cc2c([nH]c3ccccc23)-c2ccccc2N1`, for which the growth inhibition was 26.6%.

Consider `Cc1nc(N)c(N2CCN(S(=O)(=O)N(Cc3ccccc3)Cc3ccccc3)CC2)c(=O)[nH]1`, for which the growth inhibition was 2.3%.

In the case of `CC(Br)C1=CC(c2ccccc2)(c2ccccc2)c2ccccc21` (stereo not given), the growth inhibition is 98% (active).

Turning to `COC(=O)c1ccc(N(C)CCC(=O)COC(C)=O)cc1`, the growth inhibition was 9.7%.
